# Paper PMC4336329 (PLoS ONE, 2015)
# Hit rate of the full screen: of about 310,000 compounds, about 14,000 (4.5%) showed an effect of 50% or more. Effects have a minus sign here. Shown is part of a subset that was picked to be rich in strong results.
# Biological target: human ether-à-go-go-related gene (hERG) potassium channel (human, UniProt Q12809)
# Assay: primary screen, population patch clamp on CHO cells stably expressing hERG; higher = less effect of the substance
# 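Also: peak tail current of the secondary pulse compared with the same well before compound.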
# Chain of human ether-à-go-go-related gene (hERG) potassium channel (Q12809 whole entry, looked up): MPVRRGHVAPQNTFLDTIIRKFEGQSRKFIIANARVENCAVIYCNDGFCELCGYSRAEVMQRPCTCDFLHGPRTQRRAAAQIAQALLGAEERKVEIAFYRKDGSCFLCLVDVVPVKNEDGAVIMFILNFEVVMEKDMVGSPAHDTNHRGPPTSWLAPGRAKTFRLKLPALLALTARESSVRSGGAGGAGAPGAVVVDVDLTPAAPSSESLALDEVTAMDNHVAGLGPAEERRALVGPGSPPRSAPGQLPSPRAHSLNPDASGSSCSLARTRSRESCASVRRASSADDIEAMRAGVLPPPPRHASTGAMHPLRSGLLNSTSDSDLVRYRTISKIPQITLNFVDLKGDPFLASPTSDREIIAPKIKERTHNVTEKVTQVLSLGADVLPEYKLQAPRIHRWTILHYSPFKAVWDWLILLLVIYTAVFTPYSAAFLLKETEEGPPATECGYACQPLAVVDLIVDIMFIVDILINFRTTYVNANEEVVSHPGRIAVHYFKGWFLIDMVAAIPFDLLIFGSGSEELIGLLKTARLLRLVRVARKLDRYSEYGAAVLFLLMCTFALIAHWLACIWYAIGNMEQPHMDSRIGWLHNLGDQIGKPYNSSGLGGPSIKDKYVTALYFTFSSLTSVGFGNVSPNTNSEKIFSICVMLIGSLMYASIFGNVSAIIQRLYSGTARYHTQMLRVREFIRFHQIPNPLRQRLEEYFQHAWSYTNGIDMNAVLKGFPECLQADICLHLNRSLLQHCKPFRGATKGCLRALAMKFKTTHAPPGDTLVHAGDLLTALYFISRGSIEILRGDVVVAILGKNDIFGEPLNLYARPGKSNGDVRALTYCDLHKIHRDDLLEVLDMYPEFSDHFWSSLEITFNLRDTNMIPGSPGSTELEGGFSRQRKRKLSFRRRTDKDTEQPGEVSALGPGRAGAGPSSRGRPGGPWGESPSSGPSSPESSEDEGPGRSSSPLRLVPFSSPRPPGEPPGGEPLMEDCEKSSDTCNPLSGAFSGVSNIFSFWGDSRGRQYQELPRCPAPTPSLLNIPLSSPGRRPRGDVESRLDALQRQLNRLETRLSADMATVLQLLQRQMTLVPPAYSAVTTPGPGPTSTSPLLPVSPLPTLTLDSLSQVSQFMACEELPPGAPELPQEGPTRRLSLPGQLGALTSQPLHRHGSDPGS
row,SMILES,"hERG current change (%, negative = inhibition) at 10uM [%]"
1,COc1ccc(/C=N/N2CCOCC2)cc1Cn1nc(C)c([N+](=O)[O-])c1C,-10.8
2,COc1cc(/C=N/Nc2nc(N3CCCC3)nc(N3CCCC3)n2)ccc1O,-37.7
3,CNC(=O)c1sc(-c2cccnc2)nc1C,-34.7
4,Cc1cc(C)c(C)c(S(=O)(=O)Nc2ccccc2C(=O)NCCCN2CCOCC2)c1C,-88.5
5,Cc1cc(C)c(C(=O)N2CCCC(CNC(=O)C3(c4ccc(Cl)cc4)CC3)C2)c(=O)[nH]1 (stereo not drawn),6.58
6,Clc1ncccc1-c1nnn(-c2ccccc2)n1,15.1
7,Cc1ccccc1C1CC(c2ccc(F)cc2)Nc2nc(N)nn21 (stereo not drawn),-27.2
8,O=C(CCN1C(=O)c2ccccc2C1=O)N1CCN(Cc2ccccc2)CC1,-22.8
9,O=C1SCCc2c1n(Cc1ccccc1)c1ccccc21,2.89
10,CS(=O)(=O)N1CCN(C/C=C/c2ccccc2)CC1,7.98
11,NC(=O)CSc1nnc(-c2cccs2)n1Cc1ccco1,-13.9
12,C=CCn1c(-c2cccs2)nc2ccccc21,3.12
13,O=C(CN(Cc1ccccc1Cl)C(=O)c1csnn1)NCc1ccccc1,-24
14,CN1CCN(C(=O)C2CCN(S(=O)(=O)c3ccc(F)cc3)CC2)CC1,5.18
15,O=C(Nc1ccnn1C1CCN(Cc2ccc(O)c(Cl)c2)CC1)C1CCCC1,-33
16,O=C(CC1C(=O)NCCN1Cc1ccoc1)NCc1cccc(OC(F)(F)F)c1 (stereo not drawn),1.19
17,N=c1c(C(=O)NCc2ccc(F)cc2)cc2c(=O)n3ccccc3nc2n1CC1CCCO1 (stereo not drawn),-77.4
18,Cl.Clc1ccc(OCCCN2CCc3ccccc3C2)c(Br)c1,-34.8
19,Cc1nc2c(C)cccn2c(=O)c1NC(=O)c1ccc(Br)o1,5.14
20,Cc1cc(C)nc(SCc2nc3nc(C)cc(C)n3c2Br)n1,-22.6
21,CN(C)S(=O)(=O)Oc1ccsc1C(=O)Nc1ccc(Br)cc1,-12.2
22,CCc1c(C)nc2ncnn2c1Nc1ccc(C)cc1,-5.65

row,SMILES,"hERG current change (%, negative = inhibition) at 10uM [%]"
1,O=C(c1cccc(C(=O)N2CCN(c3ccccc3F)CC2)n1)N1CCN(c2ccccc2F)CC1,-28.3
2,COc1cc(Nc2cc(C)nc3ncnn23)cc(OC)c1,-8.29
3,Cc1cccc(N(Cc2ccccc2)C(=O)CSC(C)C(=O)Nc2cc(C)on2)c1 (stereo not drawn),-53
4,CC(C)Sc1nnc([C@@H]2CCCN2C(=O)OC(C)(C)C)o1,14.7
5,CCCCC(CC)C(=O)Nc1cc(C(=O)NCCC)ccc1N1CCC2(CC1)CC(c1cccc(Br)c1)=NO2 (stereo not drawn),-7.85
6,CC(Oc1ccc(Br)cc1)C(=O)NNC(=O)CCN1CCN(c2ccccc2)CC1 (stereo not drawn),-61.9
7,CCc1ccc(NC(=O)C2CCCN2S(=O)(=O)c2ccc3c(c2)C(C)(C)C(=O)N3C)cc1 (stereo not drawn),-51
8,C=CCc1ccc(OCCOc2cccc3ccc(C)nc23)c(OC)c1.O=C(O)C(=O)O,-6.6
9,CCn1c(SCc2nnc(-c3ccccc3)o2)nnc1-c1ccc(S(=O)(=O)N2CCCC2)cc1,-34.6
10,O=C(Nc1ccccn1)C(NS(=O)(=O)c1cccc2nsnc12)c1ccccc1 (stereo not drawn),-4.67
11,Cc1ccccc1C(=O)c1cccn1CC(=O)NCCCN1CCCCC1,-41.9
12,C#CCN(C(=O)c1ccc(OC2CCN(Cc3ccccn3)CC2)cc1)C1CCCCC1,-39.6
13,CCOC(=O)c1oc2ccc(Br)cc2c1NC(=O)CN1CCN(C)CC1,-65.8
14,S=C1SCN(Cc2cccnc2)CN1Cc1cccnc1,-20.9
15,CCOC(=O)C1(C(F)(F)F)N=C(N(C)C)OC(N(C)C)=N1,5.29
16,S=C1SCN(Cc2cccnc2)CN1Cc1ccccc1,-54.7
17,COc1ccc(-c2csc(NC(=O)CSc3nc(C)nc4sc(C(=O)O)c(C)c34)n2)cc1,11.9
18,Cc1ccc2nc(-c3ccncc3)c(NC3CCCCC3)n2c1,9.35
19,C/C(=N\OCC(=O)Nn1c(C)nc2ccccc2c1=O)c1ccccc1,-13.8
20,CCOC(=O)c1c(C)[nH]c(C(=O)CSc2ccccc2)c1C,3.05
21,CC(C(=O)OCC(=O)c1cccc([N+](=O)[O-])c1)N1C(=O)C2C3CCC(C3)C2C1=O (stereo not drawn),2.55
22,CN(CC(=O)Nc1ccccc1Cl)C(=O)COC(=O)c1ccc(S(=O)(=O)C(F)F)cc1,-69.9

row,SMILES,"hERG current change (%, negative = inhibition) at 10uM [%]"
1,O=C(NCCN1CCN(C(=O)c2ccc(F)cc2)CC1)C(=O)NCc1ccccc1,-73.9
2,CCN(CC)C(=O)CSc1nc(N)c(C#N)c(-c2cccs2)c1C#N,15.5
3,N#Cc1cccc(NC(=O)COc2ccc(-n3ccnc3)cc2)c1,-67.5
4,Cc1ccc(C(=O)N(CN2CCCC2=O)c2ccccc2)cc1,-1.3
5,COc1ccc(NC(=O)CN2CCN(CC(=O)Nc3ccccc3F)CC2)c(OC)c1,-63.5
6,CCc1ccc(N2CC(O)=C(c3nc4ccccc4c(=O)[nH]3)C2=N)cc1,2.98
7,C=CCNC(=O)c1onc(CSc2ccc(F)cc2)c1C(=O)NCCOC,-43
8,CCn1c(SCc2nc3ccccc3s2)nnc1-c1ccccc1,-11
9,CC(C)(C)c1ccc(C(=O)c2c[nH]c(C(=O)NCCc3ccccn3)c2)cc1,15.1
10,Cc1ccc(O)c(Nc2nc(-c3ccccc3)nc3ccccc23)c1,14.9
11,Cc1ccc(S(=O)(=O)NCC(c2ccccc2)N2CCN(CCC#N)CC2)cc1 (stereo not drawn),-21.5
12,CC(C)CCCN1C(N(C)C)=NC[C@@H]1Cc1ccccc1,-24.9
13,O=C(NCCC1=CCCCC1)C1CCC(=O)N(Cc2ccc(Cl)cc2)C1 (stereo not drawn),-2.34
14,COc1ccc(C(=O)Nc2ccccc2)cc1NC(=O)c1ccc([N+](=O)[O-])cc1,-56.8
15,O=C(NCc1ccccn1)c1ccc(=O)oc1,1.42
16,CC(=O)Nc1ccc(S(=O)(=O)NCC(=O)OCC(=O)N2CCCc3ccccc32)cc1,4.4
17,CC(C)N(Cc1nccn1C)C(=O)c1cc(COc2ccc3ncccc3c2)on1,9.33
18,Cc1ccc(OCC(=O)Oc2c(C)cccc2C)cc1,16.8
19,O=[N+]([O-])c1ccc(/C=N/Nc2nc(N3CCCC3)nc(N3CCCC3)n2)o1,1.41
20,CCC(=O)N(CCCN(C)C)c1nc(-c2cc(OC)ccc2OC)cs1.Cl,-37.3
21,COc1ccc(Cc2nnc(NC(=O)C(C)C)s2)cc1,11.2
22,COc1ccccc1NC(=O)CN1CCN(CC(=O)Nc2ccccc2Cl)CC1,2.56

row,SMILES,"hERG current change (%, negative = inhibition) at 10uM [%]"
1,COCCNc1nnc(SCC(=O)Nc2cc(-c3ccccc3)nn2-c2ccccc2)s1,-50.9
2,O=C(O)c1ccc(Oc2ccc(C(F)(F)F)cn2)cc1,17.5
3,Cc1cc(C(=O)COC(=O)CN(C)S(=O)(=O)c2ccc(Cl)cc2)c(C)n1Cc1cccs1,-5.54
4,COc1cccc(NC(=O)NNS(=O)(=O)c2ccc(OC)cc2OC)c1,-3
5,O=C(CCCCn1c(=O)[nH]c2ccsc2c1=O)NCC1CCCO1 (stereo not drawn),4.17
6,Cc1c(C(=O)OCC(=O)NCc2ccco2)oc2ccccc12,2.46
7,CCOc1ccc(CCNC(=O)C2CCN(S(=O)(=O)N3CC(C)CC(C)C3)CC2)cc1OCC (stereo not drawn),20.7
8,Cc1ccc(NC(=O)CSc2nc(=O)n(CCCN3CCOCC3)c3c2CCCC3)cc1,-45.5
9,CC(=O)c1ccccc1NC(=O)COC(=O)C1CCCN1S(=O)(=O)c1ccccc1F (stereo not drawn),-0.476
10,CCOc1cc(-c2sc(Nc3cc(C)ccc3OC)n[n+]2-c2ccccc2)ccc1OC.[Cl-],-68.7
11,CC1CCCC(NC(=O)CCn2c(=O)oc3ccccc32)C1C (stereo not drawn),-18.4
12,c1ccc(CN2CCOCCOCCOCC2)cc1,15.6
13,O=[N+]([O-])c1ccc(C(=S)N2CCC(Cc3ccccc3)CC2)cc1,-32.4
14,Cc1cc(C)cc(OCC(O)CN2CCN(C(=O)c3ccco3)CC2)c1 (stereo not drawn),-43.7
15,CCOC(=O)Nc1ccc2c(c1)N(C(=O)CCN(CC)CC)c1ccccc1CC2,-50.3
16,COC(=O)C(=O)/C=C(\O)c1ccc(C)cc1,-2.4
17,CS(=O)(=O)Nc1cccc(C2=NN(C(=O)c3cccc([N+](=O)[O-])c3)C(c3cccs3)C2)c1 (stereo not drawn),-13.4
18,Cn1ncn2c(=O)c3c(nc12)-c1ccccc1CC31CCCC1,1.56
19,CCCCCC(=O)NNC(=O)Cc1ccc([N+](=O)[O-])cc1,-1.38
20,COc1ccc(N2C(=O)CN=C2Nc2nc(C)cc(C)n2)cc1OC,-4.68
21,COc1ccc(OC)c(NC(=O)CN2CCC(C(=O)c3ccc(C)cc3)CC2)c1,-17.7
